# According to PMC6522510 (Nature Communications, 2019):
# Assays:
# Conditions in all cases: 72 h, relative to cycloheximide control, log10 luminescence
# CHRF288-11 = test system: CHRF288-11
# CMK = test system: CMK
# CMS = test system: CMS
# M07e = test system: M07e
# ML-2 = test system: ML-2
# MOLM-13 = test system: MOLM-13
# MV4-11 = test system: MV4-11
# U937 = test system: U937
compound,measurement,setting,value
"C[C@]12CC[C@@H]3c4ccc(OC(=O)N(CCCl)CCCl)cc4CC[C@H]3[C@@H]1CC[C@@H]2OP(=O)(O)O [SJ000518944-1, ES[…] SODIUM]",CHRF288-11 %inh,CHRF288-11,1.087%
same,CMK %inh,CMK,-3.517%
same,CMS %inh,CMS,-0.5738%
same,M07e %inh,M07e,1.122%
same,ML-2 %inh,ML-2,0.1396%
same,MOLM-13 %inh,MOLM-13,1.341%
same,MV4-11 %inh,MV4-11,2.919%
same,U937 %inh,U937,-1.233%
